Measured values taken from article PMC4242493, “Sequence specificity incompletely defines the genome-wide occupancy of Myc”.
Over roughly 33,000 sequences, “normalized occupancy” has its median near 0.075; the highest 2% begin near 0.095. The full list was thinned out, with the highest values kept by preference.

Target: MaxL homodimer (Homo sapiens, UniProt P61244 1-160)
Experiment: universal protein-binding microarray (PBM); PBS-based mixture, 10 nM His-tagged protein dimer, 2% milk, 200 ng/uL BSA, 50 ng/uL salmon testes DNA, 0.02% TX-100; detection with Alexa 488 anti-His antibody;; high values mean tight binding
Settings: protein: recombinant; tags: C-terminal His-tag (pET21a); chain copies: 2; dsDNA, one strand shown
How it was run: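 A His-tagged protein dimer at 10 nM was incubated on Agilent 4 x 44 K arrays of the 'all 10-mer' universal design, then labelled with 10 ng/μL fluorophore-conjugated anti-His antibody and scanned on a GenePix 4400A. A fluorescence intensity was assigned to each 8-mer. Binding occupancy is each such intensity normalised to that of the highest-ranked one.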

Sequence of MaxL homodimer (P61244 whole entry): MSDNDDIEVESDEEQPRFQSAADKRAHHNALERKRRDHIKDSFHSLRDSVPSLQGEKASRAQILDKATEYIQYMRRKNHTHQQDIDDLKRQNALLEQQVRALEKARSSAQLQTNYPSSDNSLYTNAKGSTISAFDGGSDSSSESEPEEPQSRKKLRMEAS

Sequence | binding signal [normalized occupancy]
AAAGTGGA | 0.0743
AAACGTTT | 0.0755
CCATGTAG | 0.0836
CACGAGGC | 0.134
GATCATGA | 0.0863
AATCATGG | 0.0832
CCTATTAA | 0.0743
GAAAAGAA | 0.0746
GCTTAGAC | 0.0762
CAATGCAC | 0.0848
AACGAGGA | 0.088
CTCGTGTC | 0.0959
ATCGCGTG | 0.127
AGTGTTAA | 0.0742
CACGCGGC | 0.151
GGGTCTAC | 0.0725
GGTGCGGA | 0.0762
AACACGCG | 0.12
CCGTGCTA | 0.0812
AAAAAGCA | 0.078
CTGCGTGC | 0.0861
CAATAACA | 0.0785
ATCGTGGC | 0.086
CACGTGCG | 0.641

Sequence | binding signal [normalized occupancy]
CCCACAAA | 0.075
CATATGGG | 0.103
ACACGATG | 0.0969
CTGTAATA | 0.0777
ATGAGCGG | 0.0799
CTCACTTC | 0.0734
AATTACAG | 0.0778
AGTCACGA | 0.0912
CACGTGTC | 0.574
ATGCGTTG | 0.0816
AAGGTGGC | 0.0758
GAACCAAC | 0.0752
CGCGTGTC | 0.115
CCACGTCG | 0.086
AGCATGGG | 0.106
CCATATGC | 0.1
TGCATACA | 0.085
TGCGCCCA | 0.0758
CACGCATC | 0.0962
GAATTATA | 0.0789
CCTTCCCA | 0.0748
ACCGTGGC | 0.0752
AGACCATC | 0.0766
CACCCATG | 0.1

Sequence | binding signal [normalized occupancy]
CCTTTGTA | 0.0734
CGAATAAA | 0.0729
GTCAAGGA | 0.0749
GGGTTCTA | 0.0754
AGCGTTGG | 0.0764
CGCGCGCC | 0.0783
AACGCGAC | 0.0746
TCCGAAAA | 0.0774
CCAGTTGC | 0.0718
CACGTGCA | 0.588
AAGCATTA | 0.082
CTTGATGA | 0.0755
AATTAAGC | 0.0756
CTCCAGTA | 0.0743
ACGTCTTG | 0.0724
GACAGACC | 0.0741
GTCACCTA | 0.0725
TCGTGGAA | 0.0835
AACATGAA | 0.0878
CAGATGCG | 0.078
CCACATAA | 0.0799
CCATGTAC | 0.086
AAGTTCAG | 0.0751
TCACATAA | 0.0812

Sequence | binding signal [normalized occupancy]
CCCAGTTA | 0.0735
CGGTGGAA | 0.0725
AGACGTGG | 0.0819
GGGTGGTA | 0.0821
CCACACGA | 0.0959
CGACCCAC | 0.0808
CCACGTTA | 0.105
ACCGTAAC | 0.0752
CGTACACG | 0.0971
GGAGAACA | 0.0748
AATCACTA | 0.0729
ACGCCGAA | 0.0725
GCACGAGC | 0.085
AGAACAAT | 0.0787
AGAGATAA | 0.0771
GCCATGCA | 0.0904
ACAACCGA | 0.0733
ATCTCGTA | 0.0765
ACGTGTGC | 0.109
ACATGTGG | 0.209
ACTGTAAT | 0.0778
ATCACATG | 0.158
